Source: PubChem BioAssay AID1159580 (chemical genetic matrix, 2015)
Values joined by “and” are separate entries in the source; they are usually repeats but may differ in a detail not shown here. Identical values can stand only once. Out of some 5,500 compounds screened, about 2,000 (36%) were called active. About 18% were inconclusive and are not listed. Cut-off read from the data, not from the text of the source: active = normalized growth mostly below about 0.91 (no sharp cut-off); inconclusive = no clear call, values can overlap the other calls; inactive = mostly above about 0.92. The list shows a part of the results.

Assay: chemical genetic growth profiling, strain panel (AID 1159580);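 note: tested at 20 µM; growth read once vehicle control cultures reached saturation at 30 °C; 1 = growth at the plate median or of vehicle wells; lower values mean less growth of the strain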
Settings: S. cerevisiae deletion strains, growth OD
[1] = locus YJR075W, strain HOC1, hits give low values
[2] = locus YMR307W, strain GAS1, hits give low values

Measured: normalized growth

COc1cc2c(cc1O)CC1c3c(cc(O)c(OC)c3-2)CCN1C (stereo not drawn)
inactive: locus YAL021C, strain ccr4, hits give low values 1.02 | locus YAL026C, strain drs2, hits give low values 1.03 | locus YAL030W, strain snc1, hits give low values 1.01 | locus YBL061C, strain skt5, hits give low values 1.02 | locus YBR009C, strain hhf1, hits give low values 1.03 | locus YBR021W, strain FUR4, hits give low values 0.993 | locus YBR023C, strain chs3, hits give low values 1.02 | locus YBR171W, strain sec66, hits give low values 1.01 | locus YBR229C, strain ROT2, hits give low values 0.999 | locus YBR231C, strain swc5, hits give low values 1.01 | locus YBR279W, strain paf1, hits give low values 1.01 | locus YCL011C, strain gbp2, hits give low values 1.02 | locus YCL016C, strain dcc1, hits give low values 1 | locus YCL029C, strain bik1, hits give low values 0.994 | locus YCL061C, strain MRC1, hits give low values 1.01 | locus YCL069W, strain vba3, hits give low values 1.01 | locus YCR088W, strain abp1, hits give low values 1.01 | locus YDL005C, strain med2, hits give low values 1.03 | locus YDL035C, strain GPR1, hits give low values 1 | locus YDL040C, strain nat1, hits give low values 1.01 | locus YDL074C, strain BRE1, hits give low values 1 | locus YDL101C, strain DUN1, hits give low values 0.996 | locus YDL185W, strain tfp1, hits give low values 0.991 | locus YDL192W, strain arf1, hits give low values 0.996 | locus YDR001C, strain nth1, hits give low values 1.01 | locus YDR069C, strain doa4, hits give low values 1.04 | locus YDR101C, strain arx1, hits give low values 0.98 | locus YDR137W, strain rgp1, hits give low values 1.04 | locus YDR159W, strain sac3, hits give low values 1.04 | locus YDR162C, strain NBP2, hits give low values 1 | locus YDR195W, strain ref2 0.999 | locus YDR297W, strain sur2, hits give low values 1.01 | locus YDR318W, strain mcm21, hits give low values 1 | locus YDR334W, strain swr1, hits give low values 1.01 | locus YDR335W, strain msn5, hits give low values 1.01 | locus YDR388W, hits give low values 0.996 | locus YDR392W, strain spt3, hits give low values 0.95 | locus YDR502C, strain sam2, hits give low values 0.993 | locus YEL003W, strain gim4, hits give low values 1.02 | locus YEL037C, strain rad23, hits give low values 1.01 | locus YEL061C, strain CIN8 (second series), hits give low values 1.01 | locus YEL061C, strain CIN8, hits give low values 0.998 | locus YER015W, strain faa2, hits give low values 1.01 | locus YER016W, strain bim1, hits give low values 1.02 | locus YER110C, hits give low values 0.997 | locus YER111C, strain swi4, hits give low values 1.01 | locus YER155C, strain BEM2 (second series), hits give low values 1.03 | locus YER155C, strain BEM2, hits give low values 1 | locus YER167W, strain BCK2, hits give low values 1 | locus YFR010W, strain ubp6, hits give low values 1.02 | locus YGL078C, strain dbp3, hits give low values 0.997 | locus YGL086W, strain mad1, hits give low values 0.978 | locus YGL167C, strain pmr1, hits give low values 1 | locus YGL173C, strain kem1, hits give low values 1.02 | locus YGL227W, strain vid30, hits give low values 1.02 | locus YGL240W, strain doc1, hits give low values 1.01 | locus YGL248W, strain PDE1, hits give low values 1.01 | locus YGL253W, strain hxk2, hits give low values 1 | locus YGR135W, strain pre9, hits give low values 0.986 | locus YGR252W, strain gcn5, hits give low values 0.917 | locus YHR013C, strain ard1, hits give low values 1 | locus YHR027C, strain rpn1, hits give low values 1.02 | locus YHR030C, strain SLT2, hits give low values 1.01 and 0.986 | locus YHR079C, strain IRE1 (second series), hits give low values 0.993 | locus YHR079C, strain IRE1, hits give low values 1.01 | locus YHR094C, strain hxt1, hits give low values 1 | locus YHR129C, strain ARP1, hits give low values 0.994 | locus YHR142W, strain chs7, hits give low values 0.996 | locus YHR200W, strain rpn10, hits give low values 0.988 | locus YIL066C, strain RNR3, hits give low values 1.01 | locus YIL073C, strain SPO22, hits give low values 1.03 | locus YIL125W, strain kgd1, hits give low values 0.986 | locus YIR030C, strain dcg1, hits give low values 0.992 | locus YJL092W, strain hpr5, hits give low values 1.01 | locus YJL095W, strain BCK1 (second series), hits give low values 0.988 | locus YJL095W, strain BCK1, hits give low values 1.01 and 0.996 | locus YJL115W, strain asf1, hits give low values 1.02 | locus YJL129C, strain trk1, hits give low values 1.02 | locus YJL134W, strain LCB3, hits give low values 1.01 | locus YJL154C, strain vps35, hits give low values 1.01 | locus YJL164C, strain tpk1, hits give low values 1.01 | locus YJL166W, strain qcr8, hits give low values 1.01 | locus YJL168C, strain set2, hits give low values 0.988 | locus YJL187C, strain SWE1 (second series), hits give low values 0.998 | locus YJL187C, strain SWE1, hits give low values 1 | locus YJR043C, strain POL32, hits give low values 0.987 | locus YJR066W, strain TOR1, hits give low values 0.946 | [1] 1.01 | locus YKL009W, strain mrt4, hits give low values 1 | locus YKL068W, hits give low values 1.01 | locus YKL085W, strain MDH1 (second series), hits give low values 0.994 | locus YKL085W, strain MDH1, hits give low values 0.994 | locus YKL160W, strain elf1, hits give low values 1.01 | locus YKR001C, strain vps1, hits give low values 1.01 | locus YKR026C, strain gcn3, hits give low values 0.983 | locus YKR091W, strain srl3, hits give low values 1.01 | locus YLL001W, strain dnm1, hits give low values 1 | locus YLL026W, hits give low values 1.02 | locus YLL041C, strain sdh2, hits give low values 1.01 | locus YLR027C, strain aat2, hits give low values 1.01 | locus YLR039C, strain RIC1, hits give low values 1.01 | locus YLR058C, strain SHM2, hits give low values 1.01 | locus YLR102C, strain apc9, hits give low values 0.998 | locus YLR113W, strain HOG1, hits give low values 0.994 | locus YLR221C, strain rsa3, hits give low values 1.01 | locus YLR258W, strain gsy2, hits give low values 1.02 | locus YLR262C, strain YPT6 (second series), hits give low values 1.03 | locus YLR262C, strain YPT6, hits give low values 1.01 | locus YLR268W, strain sec22, hits give low values 0.976 | locus YLR320W, strain mms22, hits give low values 1.02 | locus YLR330W, strain CHS5, hits give low values 1.01 | locus YLR342W, strain FKS1 (second series), hits give low values 0.998 | locus YLR342W, strain FKS1, hits give low values 1 | locus YLR357W, strain rsc2, hits give low values 1.04 | locus YLR370C, strain arc18, hits give low values 1.03 | locus YLR371W, strain rom2, hits give low values 0.996 | locus YLR384C, strain iki3, hits give low values 1.02 | locus YLR418C, strain cdc73, hits give low values 0.98 | locus YML016C, strain PPZ1, hits give low values 1 | locus YML032C, strain rad52, hits give low values 1 | locus YML120C, strain ndi1, hits give low values 1.01 | locus YML124C, strain tub3, hits give low values 0.992 | locus YMR058W, strain fet3, hits give low values 1.01 | locus YMR078C, strain ctf18, hits give low values 1 | locus YMR125W, strain sto1, hits give low values 1.03 | locus YMR129W, hits give low values 1.03 | locus YMR205C, strain PFK2, hits give low values 1.05 | locus YMR223W, strain ubp8, hits give low values 0.986 | locus YMR231W, strain pep5, hits give low values 1.01 | locus YMR263W, strain SAP30, hits give low values 1 | [2] 0.997 | locus YNL067W, strain RPL9B, hits give low values 0.998 | locus YNL071W, strain lat1, hits give low values 1.02 | locus YNL183C, strain NPR1, hits give low values 0.951 | locus YNL209W, strain ssb2, hits give low values 1.01 | locus YNL233W, strain BNI4, hits give low values 0.992 | locus YNL248C, strain rpa49, hits give low values 1 | locus YNL250W, strain rad50, hits give low values 1 | locus YNL271C, strain bni1, hits give low values 0.992 | locus YNL298W, strain CLA4, hits give low values 0.995 | locus YNL307C, strain MCK1, hits give low values 0.994 | locus YNL322C, strain KRE1 (second series), hits give low values 1.01 | locus YNL322C, strain KRE1, hits give low values 1 | locus YNR049C, strain mso1, hits give low values 1.01 | locus YNR052C, strain pop2, hits give low values 1.01 | locus YOL012C, strain htz1 0.764 | locus YOL147C, strain pex11, hits give low values 0.998 | locus YOR001W, strain rrp6, hits give low values 1.01 | locus YOR061W, strain CKA2, hits give low values 1.01 | locus YOR069W, strain VPS5, hits give low values 1 | locus YOR070C, strain gyp1, hits give low values 1.02 | locus YOR080W, strain dia2, hits give low values 1.01 | locus YOR083W, strain WHI5, hits give low values 0.997 | locus YOR106W, strain vam3, hits give low values 1.03 | locus YOR136W, strain idh2, hits give low values 0.99 | locus YOR144C, strain elg1, hits give low values 0.993 | locus YOR184W, strain ser1, hits give low values 0.992 | locus YOR231W, strain MKK1, hits give low values 1 | locus YOR265W, strain rbl2, hits give low values 1 | locus YOR270C, strain vph1, hits give low values 1.06 | locus YOR290C, strain snf2, hits give low values 0.999 | locus YOR316C, strain cot1, hits give low values 1 | locus YPL051W, strain arl3, hits give low values 0.994 | locus YPL055C, strain LGE1, hits give low values 0.988 | locus YPL078C, strain atp4, hits give low values 1.01 | locus YPL106C, strain sse1, hits give low values 1.04 | locus YPL240C, strain hsp82, hits give low values 1.01 | locus YPL241C, strain CIN2, hits give low values 1 | locus YPL256C, strain CLN2, hits give low values 0.961 | locus YPR119W, strain clb2, hits give low values 0.998 | locus YPR141C, strain kar3, hits give low values 0.985 | locus YPR163C, strain tif3, hits give low values 0.996 | locus YPR167C, strain met16, hits give low values 1 | strain wtn01, hits give low values 0.97

CCCN1CCO[C@@H]2c3cc(O)ccc3OC[C@H]21
inactive: locus YAL013W, strain DEP1, hits give low values 0.981 | locus YAL040C, strain CLN3, hits give low values 1.09 | locus YCL061C, strain MRC1 (second series), hits give low values 1 | locus YDR150W, strain NUM1, hits give low values 0.999 | locus YDR363W, strain ESC2, hits give low values 1.03 | locus YER002W, strain NOP16, hits give low values 0.989 | locus YGR078C, strain PAC10, hits give low values 1.01 | [1] 0.993 | [2] 0.981 | locus YNL153C, strain GIM3, hits give low values 0.97 | locus YNL175C, strain NOP13, hits give low values 1.02 | locus YNL197C, strain WHI3, hits give low values 1 | locus YNL224C, strain SQS1, hits give low values 0.993 | locus YOR083W, strain WHI5 (second series), hits give low values 1.02
